Source: PubChem BioAssay (Tox21)
Results filed as inconclusive are left out. Activity calls are given as the source filed them. Unless noted, calls follow the shape of the full dose curve.

Tests used:
[1] = Nuclear factor erythroid 2-related factor 2/antioxidant responsive element (Nrf2/ARE) small molecule agonists: qHTS cell viability counter screen in human keratinocytes (AID 1919968; active = well fitted cell-killing curve with a large enough effect in the repeat runs; also: nearly all actives have a fitted effect of over 55% in size; also: potency is read from the fitted curve at half-maximal effect)
In short: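 CellTiter-Fluor fluorescence, read 1 h after reagent, gave viability in the same wells as the ARE-luciferase assay. KeratinoSens cells (1,500/well) had 23 h compound exposure at 37 C/5% CO2 following 5 h plating.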

[2] = Nuclear factor erythroid 2-related factor 2/antioxidant responsive element (Nrf2/ARE) small molecule agonists: luciferase reporter gene qHTS assay in human keratinocytes (AID 1919969); also: nearly all actives have a fitted effect of over 35% in size
[3] = target: Gonadotropin-releasing hormone receptor (Homo sapiens) (UniProt P30968); assay: Human gonadotropin-releasing hormone receptor (GnRHR) small molecule agonists, calcium flux assay in GnRHR-HEK293 cells (AID 1920063); also: nearly all actives have a fitted effect of over 35% in size
Gonadotropin-releasing hormone receptor (Homo sapiens), sequence (P30968 whole entry, looked up): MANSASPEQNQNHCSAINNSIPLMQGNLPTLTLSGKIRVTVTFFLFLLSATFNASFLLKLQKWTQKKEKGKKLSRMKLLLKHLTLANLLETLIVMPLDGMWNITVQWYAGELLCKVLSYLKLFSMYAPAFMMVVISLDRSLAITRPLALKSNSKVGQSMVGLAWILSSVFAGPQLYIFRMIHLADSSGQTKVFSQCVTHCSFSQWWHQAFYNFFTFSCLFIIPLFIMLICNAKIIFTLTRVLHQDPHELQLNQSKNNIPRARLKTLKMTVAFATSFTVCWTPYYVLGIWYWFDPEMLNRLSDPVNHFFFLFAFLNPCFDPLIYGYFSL
In short: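 Agonist mode: compounds at 15 concentrations, in triplicate, went onto calcium dye-loaded GnRHR-HEK293 cells. Intracellular calcium was then followed as 480/540 nm fluorescence at 1 s intervals over 3 min.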

[4] = G protein-coupled receptor (GPCR) small molecule agonists, calcium flux assay: HEK293 wild type cell line counter screen (AID 1920065)
In short: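 Calcium flux counter screen: compound added in agonist mode at 15 concentrations in triplicate to dye-loaded parental HEK293 cells. Fluorescence (480/540) read kinetically for 3 min; ATP served as positive control.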

[5] = p53 small molecule agonists, cell-based qHTS assay with human liver microsomes (AID 1963577);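 also: p53 response element beta-lactamase reporter cells with liver microsomes plus NADPH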
In short: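 With metabolic activation: human liver microsomes (0.5 mg/mL final) plus NADPH (0.5 mg/mL final) added alongside compounds to p53RE-bla cells; 16 h 37 C exposure; beta-lactamase read by LiveBLAzer fluorescence.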

[6] = p53 small molecule agonists, cell-based qHTS assay with rat liver microsomes (AID 1963578)
In short: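 Metabolic activation by rat liver microsomes and NADPH, each 0.5 mg/mL final, added right after compounds to p53RE-bla reporter cells (4,000/well, plated 5 h earlier). 16 h at 37 C, then LiveBLAzer substrate for 2 h at room temperature in the dark; fluorescence read-out.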

[7] = p53 small molecule agonists, cell-based qHTS assay with human liver microsomes: qHTS cell viability counter screen (AID 1963579); also: nearly all actives have a fitted effect of over 45% in size; also: potency is read from the fitted curve at half-maximal effect
In short: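 Metabolic activation used human liver microsomes and NADPH, both 0.5 mg/mL final, over 16 hours at 37 C on p53RE-bla cells (4,000/well). Cytotoxicity measured by CellTiter-Glo luminescence, 30 min at room temperature.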

[8] = p53 small molecule agonists, cell-based qHTS assay with rat liver microsomes: qHTS cell viability counter screen (AID 1963580); also: nearly all actives have a fitted effect of over 45% in size
In short: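 After the beta-lactamase ratio was read, CellTiter-Glo was added to the same wells and luminescence measured at 30 min; cells had been treated 16 h at 37 C with compounds, rat liver microsomes and NADPH (0.5 mg/mL final each).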

[9] = p53 small molecule agonists, cell-based qHTS assay (AID 1963582; active = well fitted activation curve with a large enough effect in the signal ratio in the repeat runs, not every such curve was filed as active; the % refers to the signal ratio)
In short: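 Read-out is beta-lactamase FRET fluorescence after 2 h at room temperature with LiveBLAzer B/G substrate. p53 response element-bla cells were treated 16 h at 37 C with compounds in DMSO, added 5 h after seeding.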

[10] = target: 5-hydroxytryptamine receptor 2A (Homo sapiens) (UniProt P28223); assay: 5-hydroxytryptamine receptor 2A (HTR2A) small molecule antagonists, cell-based qHTS assay (AID 1963586); also: nearly all actives have a fitted effect of over 45% in size
5-hydroxytryptamine receptor 2A (Homo sapiens), sequence (P28223 whole entry, looked up): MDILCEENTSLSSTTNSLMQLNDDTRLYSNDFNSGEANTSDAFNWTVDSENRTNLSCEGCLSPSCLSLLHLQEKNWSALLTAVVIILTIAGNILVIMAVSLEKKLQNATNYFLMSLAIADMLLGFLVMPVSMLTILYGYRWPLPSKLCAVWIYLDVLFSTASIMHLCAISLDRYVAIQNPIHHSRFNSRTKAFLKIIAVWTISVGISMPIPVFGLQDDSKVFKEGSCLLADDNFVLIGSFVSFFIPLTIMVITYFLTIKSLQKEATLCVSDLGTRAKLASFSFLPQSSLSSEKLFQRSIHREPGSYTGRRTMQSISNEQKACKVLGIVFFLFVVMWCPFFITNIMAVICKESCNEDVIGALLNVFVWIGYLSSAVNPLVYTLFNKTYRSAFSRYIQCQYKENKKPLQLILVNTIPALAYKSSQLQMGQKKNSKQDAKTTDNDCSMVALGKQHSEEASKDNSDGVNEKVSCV
In short: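 CHO cells stably expressing human HTR2A were plated for 18 h at 37 C, then loaded with calcium dye for 1 h. Compounds were preincubated 5 min at room temperature before DOI (4 nM solution) was added. Kinetic fluorescence was read for 3 min.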

[11] = target: 5-hydroxytryptamine receptor 2A (Homo sapiens) (UniProt P28223); assay: 5-hydroxytryptamine receptor 2A (HTR2A) small molecule agonists, cell-based qHTS assay (AID 1963587); also: nearly all actives have a fitted effect of over 30% in size; also: potency is read from the fitted curve at half-maximal effect
In short: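 CHO cells stably expressing human HTR2A, plated 18 h, loaded with calcium dye 1 h at 37 C. Agonist mode: compounds added and intracellular calcium fluorescence recorded kinetically for 2 min at 1 sec intervals.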

[12] = cAMP Responsive Elements (CRE) small molecule agonists, cell-based qHTS assay (AID 1963590)
In short: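 Agonist mode: compound added to CRE-bla HEK 293T cells (2,000/well, 18 h after plating) for 3 h at 37 C/5% CO2. Reporter activity detected via FRET beta-lactamase substrate, 2 h room-temperature loading.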

[13] = target: Beta-2 adrenergic receptor (Homo sapiens) (UniProt P07550); assay: Adrenergic beta2 receptor (ADRB2) small molecule antagonists, cell-based qHTS assay (AID 1963592); also: series mostly up to about 92 µM; nearly all actives have a fitted effect of over 50% in size
Beta-2 adrenergic receptor (Homo sapiens), sequence (P07550 whole entry, looked up): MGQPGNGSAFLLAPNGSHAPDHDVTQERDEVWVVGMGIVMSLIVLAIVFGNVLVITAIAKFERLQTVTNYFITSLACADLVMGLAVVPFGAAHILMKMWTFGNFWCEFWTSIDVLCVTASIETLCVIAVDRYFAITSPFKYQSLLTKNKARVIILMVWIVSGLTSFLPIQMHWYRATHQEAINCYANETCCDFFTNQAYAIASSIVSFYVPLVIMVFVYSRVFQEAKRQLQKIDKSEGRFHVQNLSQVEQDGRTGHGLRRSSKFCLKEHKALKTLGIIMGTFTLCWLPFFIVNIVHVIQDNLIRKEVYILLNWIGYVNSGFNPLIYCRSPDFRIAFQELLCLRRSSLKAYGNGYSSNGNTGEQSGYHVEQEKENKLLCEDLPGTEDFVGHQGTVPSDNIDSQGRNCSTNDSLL
In short: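 Assay format: CHO-ADRB2 cells, 18-20hr seeding at 37C/5% CO2, then compound plus 1nM isoproterenol agonist mix for 0.5hr RT. Homogeneous time-resolved fluorescence cAMP detection after 1hr, expressed as 665/615 nm ratio.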

[14] = target: D(2) dopamine receptor (Homo sapiens) (UniProt P14416); assay: Dopamine D2 receptor (DRD2) small molecule antagonists, cell-based qHTS assay (AID 1963595; active = well fitted inhibition curve with a large enough effect in the signal ratio in the repeat runs, with a control signal flat; the % refers to the signal ratio)
D(2) dopamine receptor (Homo sapiens), sequence (P14416 whole entry, looked up): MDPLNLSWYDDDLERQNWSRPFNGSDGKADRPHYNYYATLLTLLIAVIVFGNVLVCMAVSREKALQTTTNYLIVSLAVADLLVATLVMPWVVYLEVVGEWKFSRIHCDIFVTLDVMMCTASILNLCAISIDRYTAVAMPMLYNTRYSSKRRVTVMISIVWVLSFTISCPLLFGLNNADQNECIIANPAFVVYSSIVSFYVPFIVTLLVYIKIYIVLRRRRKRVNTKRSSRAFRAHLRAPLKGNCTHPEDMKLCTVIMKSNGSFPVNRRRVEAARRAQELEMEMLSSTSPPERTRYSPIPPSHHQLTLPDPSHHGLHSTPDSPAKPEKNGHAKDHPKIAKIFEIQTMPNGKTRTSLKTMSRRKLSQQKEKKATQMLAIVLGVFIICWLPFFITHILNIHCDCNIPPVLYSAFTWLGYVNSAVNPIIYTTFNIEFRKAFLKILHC
In short: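 DRD2-HEK293; 0.1 mM Ro20-1724; cpd 10 min RT; NKH477 200 nM + quinpirole 12 nM, 30 min RT; HTRF cAMP (cAMP-d2/anti-cAMP cryptate), 665/620 nm ratio after 1 h.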

[15] = p53 small molecule agonists, cell-based qHTS assay: qHTS cell viability counter screen (AID 1963581); also: nearly all actives have a fitted effect of over 45% in size
In short: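 Counter screen read by CellTiter-Glo luminescence (ATP content, 30 min at room temperature), run in the same wells as the beta-lactamase reporter read. HCT-116 p53RE-bla cells saw compounds for 16 h at 37 C.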

[16] = target: Muscarinic acetylcholine receptor M1 (Homo sapiens) (UniProt P11229); assay: Cholinergic receptor muscarinic 1 (CHRM1) small molecule antagonists, cell-based qHTS assay (AID 1963588); also: nearly all actives have a fitted effect of over 40% in size
Muscarinic acetylcholine receptor M1 (Homo sapiens), sequence (P11229 whole entry, looked up): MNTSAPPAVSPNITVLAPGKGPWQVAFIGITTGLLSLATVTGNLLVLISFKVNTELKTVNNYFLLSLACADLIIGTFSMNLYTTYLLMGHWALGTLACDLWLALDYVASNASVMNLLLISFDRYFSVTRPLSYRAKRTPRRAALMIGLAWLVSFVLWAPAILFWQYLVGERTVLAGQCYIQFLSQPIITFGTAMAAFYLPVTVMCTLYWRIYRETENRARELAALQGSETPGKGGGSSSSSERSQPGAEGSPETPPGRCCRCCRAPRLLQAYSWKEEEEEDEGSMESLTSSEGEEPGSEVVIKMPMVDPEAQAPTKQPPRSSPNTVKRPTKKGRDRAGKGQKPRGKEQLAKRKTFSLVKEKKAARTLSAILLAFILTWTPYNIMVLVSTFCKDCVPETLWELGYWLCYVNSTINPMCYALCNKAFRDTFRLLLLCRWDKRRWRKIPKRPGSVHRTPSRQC
In short: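 Compounds were tested at 15 concentrations in three independent runs. Dye-loaded CHRM1-CHO cells were exposed 5 min at room temperature before stimulation by acetylcholine added at 50nM. Intracellular calcium was read kinetically on FDSS for 3 min.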

[17] = target: Muscarinic acetylcholine receptor M1 (Homo sapiens) (UniProt P11229); assay: Cholinergic receptor muscarinic 1 (CHRM1) small molecule agonists, cell-based qHTS assay (AID 1963589); also: nearly all actives have a fitted effect of over 35% in size
In short: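 Agonist-mode calcium-flux screen: compounds at 15 concentrations, three independent runs, were pin-transferred onto dye-loaded human CHRM1-CHO cells. Fluorescence was then recorded kinetically every second over minutes.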

[18] = cAMP Responsive Elements (CRE) small molecule antagonists, cell-based qHTS assay (AID 1963591; active = well fitted inhibition curve with a large enough effect in the signal ratio in the repeat runs, not every such curve was filed as active; the % refers to the signal ratio)
In short: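 Antagonist mode: compounds are added alongside the adenylyl cyclase activator NKH477 (0.25 uM final) to CRE-bla HEK293T cells for 3 h. LiveBLAzer FRET substrate, 2 h at room temperature, reports bla expression.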

[19] = target: Beta-2 adrenergic receptor (Homo sapiens) (UniProt P07550); assay: Adrenergic beta2 receptor (ADRB2) small molecule agonists, cell-based qHTS assay (AID 1963593);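 also: CHO cells stably overexpressing human ADRB2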
In short: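 CHO cells stably over-expressing ADRB2 were plated overnight at 37C, then dosed with compounds plus a stimulation mix containing 100uM IBMX and 25uM Ro-20-1724 for 0.5hr at room temperature. cAMP was measured by HTRF competition, 1hr.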

[20] = target: D(2) dopamine receptor (Homo sapiens) (UniProt P14416); assay: Dopamine D2 receptor (DRD2) small molecule agonists, cell-based qHTS assay (AID 1963594); also: nearly all actives have a fitted effect of over 35% in size
In short: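 HEK293 cells stably expressing human DRD2, pre-treated with PDE inhibitor Ro20-1724 (0.1 mM final) and compound 10 min at room temperature, then stimulated with NKH477 (200nM […]) for 30 min. cAMP read by HTRF (665/620 nm).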

Measured: Potency

CCCCCCCCC(C)=O
inactive: [1] | [2] | [3] | [4] | [5] | [6] | [7] | [8] | [9] | [10] | [11] | [12] | [13] | [14]

CC1=CC(O)CC(C)(C)C1 (configuration not stated)
inactive: [1] | [2] | [3] | [4] | [5] | [6] | [7] | [15] | [9] | [10] | [11] | [16] | [17] | [12] | [18] | [13] | [19] | [20] | [14]

Cc1nc2ccccc2n1Cc1ccc(Cl)cc1
active: [1] 1.68 µM
inactive: [2] | [3] | [4] | [5] | [6] | [8] | [15] | [11] | [16] | [17] | [18] | [13] | [19] | [14]

CCOC(=O)c1ccccc1O
inactive: [1] | [2] | [3] | [4] | [5] | [6] | [7] | [10] | [11] | [16] | [17] | [12] | [18] | [13] | [19] | [14]

N#Cc1ccc(CC(=O)c2cccc(C(F)(F)F)c2)cc1
inactive: [1] | [2] | [3] | [4] | [5] | [6] | [7] | [8] | [9] | [10] | [11] | [16] | [17] | [12] | [13] | [20] | [14]

CCCCC(CC)COC(=O)CCCCCCCCC(=O)OCC(CC)CCCC (configuration not stated)
inactive: [1] | [2] | [3] | [4] | [5] | [7] | [8] | [15] | [9] | [10] | [11] | [16] | [12] | [18] | [13] | [19] | [20] | [14]

CCN1CCCC1CNC(=O)c1cc(S(N)(=O)=O)ccc1OC (configuration not stated)
inactive: [1] | [2] | [3] | [4] | [5] | [6] | [7] | [8] | [13] | [19] | [20]

CCCCCCCCCCCCCCN(CCO)CCO
active: [1] 27.3 µM | [11] 21.9 µM
inactive: [2] | [3] | [4] | [5] | [6] | [8] | [10] | [13] | [20] | [14]

CC1=C2[C@H](/C=C(\C)C(=O)O)CC[C@@H](C)[C@H]2CC1
inactive: [2] | [3] | [4] | [5] | [6] | [8] | [9] | [10] | [11] | [17] | [13] | [14]
active: [1] 44.9 µM | [7] 29.9 µM

C=CC/C=C/C/C=C/C/C=C/C
inactive: [1] | [2] | [3] | [4] | [5] | [6] | [7] | [8] | [9] | [10] | [11] | [16] | [17] | [12] | [19] | [20]

CC(=O)OC1CCCCC1C(C)(C)C (configuration not stated)
inactive: [1] | [2] | [3] | [4] | [5] | [6] | [7] | [15] | [9] | [10] | [11] | [16] | [17] | [12] | [13] | [19] | [20] | [14]

Cc1cccc2sc(N)nc12
inactive: [1] | [2] | [3] | [4] | [5] | [6] | [7] | [8] | [9] | [10] | [11] | [17] | [12] | [18] | [13] | [19] | [20] | [14]

OCCN(CCO)CCN(CCO)CCO
inactive: [1] | [2] | [3] | [4] | [5] | [6] | [7] | [15] | [9] | [10] | [16] | [17] | [12] | [18] | [13] | [20] | [14]

C#CCOC(=O)[C@@H](C)Oc1ccc(Oc2ncc(Cl)cc2F)cc1
inactive: [1] | [2] | [3] | [4] | [5] | [7] | [8] | [9] | [10] | [11] | [16] | [17] | [13] | [20] | [14]

CO[C@H]1O[C@H](CO)[C@@H](O)[C@H](O)[C@H]1O
inactive: [1] | [2] | [3] | [4] | [5] | [6] | [8] | [15] | [9] | [11] | [16] | [17] | [12] | [18] | [13] | [19] | [14]
